Of roughly 8,800 targets only a part is listed; those with a hit were picked by preference. About 0.5% of all pairs of compound and target were hits.
Columns and labels:
Assay in all cases: log2 fold change, soluble protein after heating vs DMSO (PISA); higher = thermal stabilisation; K562 lysate, 10 uM; active = over 0.2 and 3.5 SD of the protein, either way, in both replicates (recomputed)
[1] = compound: CS(=O)(=O)CCNCc1ccc(-c2ccc3ncnc(Nc4ccc(OCc5cccc(F)c5)c(Cl)c4)c3c2)o1 [lapatinib]
Summary of the method: (§1)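 K562 pellets were dounce-homogenised in PBS pH 7.4 containing 1 mM MgCl2, and the crude extract, at 1 mg/mL protein, was exposed to 10 μM compound for 30 min. Aliquots were heated for 3 min across 48°C-58°C, pooled, brought to 0.5% NP-40 at 4°C and spun at 21,000xg for 90 min, with the supernatant taken as soluble protein. TMTpro 16plex LC-MS/MS with equalised channel sums quantified that protein. Values are log-two fold changes in thermal stability relative to solvent controls, taken from duplicates.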

[2] = compound: CS(=O)(=O)N1CCN(Cc2cc3nc(-c4cccc5[nH]ncc45)nc(N4CCOCC4)c3s2)CC1 [pictilisib]
Summary of the method: as §1

[3] = compound: C[C@@H](Oc1cc(-c2cnn(C3CCNCC3)c2)cnc1N)c1c(Cl)ccc(F)c1Cl [crizotinib]
Summary of the method: as §1

[4] = compound: C[C@H](C1=CC=C(C=C1)C(=O)NC2=C3C=CNC3=NC=C2)N
Summary of the method: as §1

[5] = compound: C[C@H](Nc1ncnc2nc[nH]c12)c1cc2cccc(Cl)c2c(=O)n1-c1ccccc1 [duvelisib]
Summary of the method: as §1

[6] = compound: Cc1cc(Nc2cc(CN3CCOCC3)c3nc(C)c(Cc4ccc(Cl)cc4F)n3n2)n[nH]1 [gandotinib]
Summary of the method: as §1

[7] = compound: Cc1cc(Nc2cc(N3CCN(C)CC3)nc(Sc3ccc(NC(=O)C4CC4)cc3)n2)n[nH]1 [tozasertib]
Summary of the method: as §1

[8] = compound: Cc1ccc(-n2nc(C(C)(C)C)cc2NC(=O)Nc2ccc(OCCN3CCOCC3)c3ccccc23)cc1 [doramapimod]
Summary of the method: as §1

[9] = compound: Cc1ccc(NC(=O)c2ccc(CN3CC[C@H](N(C)C)C3)c(C(F)(F)F)c2)cc1Nc1nccc(-c2cncnc2)n1 [bafetinib]
Summary of the method: as §1

[10] = compound: Cc1cccc(CC(=O)N2CCc3c2ccc(-c2cn(C)c4ncnc(N)c24)c3F)n1
Summary of the method: as §1

[11] = compound: Cc1cn(-c2cc(NC(=O)c3ccc(C)c(Nc4nccc(-c5cccnc5)n4)c3)cc(C(F)(F)F)c2)cn1 [nilotinib]
Summary of the method: as §1

[12] = compound: Cc1nc(Nc2n[nH]c3c2CN(C(=O)N[C@H](CN(C)C)c2ccccc2)C3(C)C)c2sccc2n1
Summary of the method: as §1

[13] = compound: Cc1nc(Nc2ncc(C(=O)Nc3c(C)cccc3Cl)s2)cc(N2CCN(CCO)CC2)n1 [dasatinib]
Summary of the method: as §1

[14] = compound: Cc1ncc(-c2ccnc(Nc3ccc(S(C)(=O)=O)cc3)n2)n1C(C)C
Summary of the method: as §1

[15] = compound: Cn1cc(-c2ccc3c(c2)CCN3C(=O)Cc2cccc(C(F)(F)F)c2)c2c(N)ncnc21
Summary of the method: as §1

[16] = compound: Cn1cc(CNCC2CCN(c3ncc(C(=O)NO)cn3)CC2)c2ccccc21 [quisinostat]
Summary of the method: as §1

[17] = compound: Cn1cncc1[C@@](N)(c1ccc(Cl)cc1)c1ccc2c(c1)c(-c1cccc(Cl)c1)cc(=O)n2C [tipifarnib]
Summary of the method: as §1

[18] = compound: NC(=O)Nc1cc(-c2cccc(F)c2)sc1C(=O)N[C@H]1CCCNC1
Summary of the method: as §1

[19] = compound: NC(=O)c1cnc(N[C@@H]2CCCC[C@@H]2N)nc1Nc1cccc(-n2nccn2)c1
Summary of the method: as §1

[20] = compound: NC1(c2ccc(-c3nc4ccn5c(=O)[nH]nc5c4cc3-c3ccccc3)cc2)CCC1
Summary of the method: as §1

Measured: log2 fold change

XPOT (UniProt O43592)
Sequence of UniProt O43592 (O43592 whole entry, looked up): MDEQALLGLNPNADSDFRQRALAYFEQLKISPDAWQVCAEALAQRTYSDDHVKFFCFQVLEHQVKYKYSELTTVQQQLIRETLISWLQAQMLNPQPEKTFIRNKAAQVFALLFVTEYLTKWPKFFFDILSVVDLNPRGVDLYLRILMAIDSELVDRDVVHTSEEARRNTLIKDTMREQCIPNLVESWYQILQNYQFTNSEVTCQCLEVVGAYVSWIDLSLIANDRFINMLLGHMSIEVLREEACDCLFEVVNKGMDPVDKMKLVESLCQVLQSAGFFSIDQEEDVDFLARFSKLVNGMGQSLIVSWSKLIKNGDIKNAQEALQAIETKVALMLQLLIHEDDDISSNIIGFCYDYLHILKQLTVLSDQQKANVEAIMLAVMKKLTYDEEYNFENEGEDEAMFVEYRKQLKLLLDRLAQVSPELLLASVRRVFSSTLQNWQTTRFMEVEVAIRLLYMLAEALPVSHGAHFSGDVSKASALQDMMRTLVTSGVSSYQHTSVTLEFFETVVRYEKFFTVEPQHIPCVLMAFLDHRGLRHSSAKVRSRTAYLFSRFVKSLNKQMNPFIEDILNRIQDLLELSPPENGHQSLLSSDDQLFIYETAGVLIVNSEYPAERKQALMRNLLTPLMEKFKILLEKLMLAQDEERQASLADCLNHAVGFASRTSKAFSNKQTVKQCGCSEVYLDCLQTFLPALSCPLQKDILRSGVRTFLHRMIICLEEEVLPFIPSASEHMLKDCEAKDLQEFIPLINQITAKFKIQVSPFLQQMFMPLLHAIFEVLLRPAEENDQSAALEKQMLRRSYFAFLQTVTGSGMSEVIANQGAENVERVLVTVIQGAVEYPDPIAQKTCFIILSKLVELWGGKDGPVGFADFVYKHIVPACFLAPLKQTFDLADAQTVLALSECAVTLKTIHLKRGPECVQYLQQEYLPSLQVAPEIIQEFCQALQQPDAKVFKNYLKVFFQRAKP
inactive: [1] -0.033 | [2] 0.013 | [3] -0.051 | [4] -0.044 | [5] 0.022 | [6] -0.086 | [7] -0.007 | [8] 0 | [9] -0.04 | [10] 0.057 | [11] -0.011 | [12] -0.017 | [13] -0.064 | [14] 0 | [15] -0.004 | [16] -0.056 | [17] 0.005 | [18] 0.037 | [19] 0.003 | [20] -0.001

WDCP (UniProt Q9H6R7)
Sequence of UniProt Q9H6R7 (Q9H6R7 whole entry, looked up): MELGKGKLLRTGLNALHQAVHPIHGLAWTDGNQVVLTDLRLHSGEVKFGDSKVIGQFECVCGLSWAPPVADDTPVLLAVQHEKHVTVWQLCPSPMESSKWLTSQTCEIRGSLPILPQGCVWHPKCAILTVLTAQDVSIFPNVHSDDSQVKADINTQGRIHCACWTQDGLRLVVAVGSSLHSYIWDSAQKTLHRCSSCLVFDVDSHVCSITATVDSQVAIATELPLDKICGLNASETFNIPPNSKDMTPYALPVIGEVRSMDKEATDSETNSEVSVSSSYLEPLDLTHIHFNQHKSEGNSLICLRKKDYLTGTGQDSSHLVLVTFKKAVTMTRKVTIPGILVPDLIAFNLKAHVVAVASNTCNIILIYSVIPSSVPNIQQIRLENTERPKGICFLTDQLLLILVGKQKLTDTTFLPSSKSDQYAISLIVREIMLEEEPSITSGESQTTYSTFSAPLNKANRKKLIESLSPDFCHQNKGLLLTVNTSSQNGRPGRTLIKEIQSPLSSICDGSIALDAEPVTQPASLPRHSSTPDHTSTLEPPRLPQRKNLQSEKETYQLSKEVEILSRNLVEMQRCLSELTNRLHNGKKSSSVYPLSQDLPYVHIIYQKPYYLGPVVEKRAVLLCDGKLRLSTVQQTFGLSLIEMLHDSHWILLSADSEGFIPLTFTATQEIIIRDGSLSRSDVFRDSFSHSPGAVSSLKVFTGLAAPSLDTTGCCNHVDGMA
inactive: [1] -0.048 | [2] 0.017 | [3] -0.079 | [4] 0.022 | [5] 0.038 | [6] -0.058 | [7] -0.03 | [8] -0.02 | [9] -0.027 | [10] 0.002 | [11] -0.01 | [12] 0.001 | [13] -0.035 | [14] 0.006 | [15] -0.018 | [16] -0.107 | [17] 0.009 | [18] 0.014 | [19] -0.069 | [20] 0.007

VASP (UniProt P50552)
Sequence of UniProt P50552 (P50552 whole entry, looked up): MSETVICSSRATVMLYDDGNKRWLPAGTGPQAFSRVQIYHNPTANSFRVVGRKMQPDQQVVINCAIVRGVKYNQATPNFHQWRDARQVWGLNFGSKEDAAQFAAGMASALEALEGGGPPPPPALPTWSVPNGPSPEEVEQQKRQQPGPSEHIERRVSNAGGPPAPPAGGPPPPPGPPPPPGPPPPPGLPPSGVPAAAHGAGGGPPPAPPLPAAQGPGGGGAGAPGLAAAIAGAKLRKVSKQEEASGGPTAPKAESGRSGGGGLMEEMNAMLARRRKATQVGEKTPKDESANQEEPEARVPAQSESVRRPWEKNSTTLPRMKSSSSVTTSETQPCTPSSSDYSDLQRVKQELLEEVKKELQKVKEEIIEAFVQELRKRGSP
inactive: [1] -0.006 | [2] 0.004 | [3] 0.007 | [4] -0.017 | [5] 0.047 | [6] 0.005 | [7] 0.019 | [8] -0.004 | [9] 0.136 | [10] 0.009 | [11] -0.025 | [12] -0.002 | [13] -0.061 | [14] -0.014 | [15] -0.001 | [16] 0.012 | [17] 0.008 | [18] -0.012 | [19] -0.006 | [20] 0.013

USP48 isoform 8 (UniProt Q86UV5)
Sequence of UniProt Q86UV5 (Q86UV5 whole entry, looked up): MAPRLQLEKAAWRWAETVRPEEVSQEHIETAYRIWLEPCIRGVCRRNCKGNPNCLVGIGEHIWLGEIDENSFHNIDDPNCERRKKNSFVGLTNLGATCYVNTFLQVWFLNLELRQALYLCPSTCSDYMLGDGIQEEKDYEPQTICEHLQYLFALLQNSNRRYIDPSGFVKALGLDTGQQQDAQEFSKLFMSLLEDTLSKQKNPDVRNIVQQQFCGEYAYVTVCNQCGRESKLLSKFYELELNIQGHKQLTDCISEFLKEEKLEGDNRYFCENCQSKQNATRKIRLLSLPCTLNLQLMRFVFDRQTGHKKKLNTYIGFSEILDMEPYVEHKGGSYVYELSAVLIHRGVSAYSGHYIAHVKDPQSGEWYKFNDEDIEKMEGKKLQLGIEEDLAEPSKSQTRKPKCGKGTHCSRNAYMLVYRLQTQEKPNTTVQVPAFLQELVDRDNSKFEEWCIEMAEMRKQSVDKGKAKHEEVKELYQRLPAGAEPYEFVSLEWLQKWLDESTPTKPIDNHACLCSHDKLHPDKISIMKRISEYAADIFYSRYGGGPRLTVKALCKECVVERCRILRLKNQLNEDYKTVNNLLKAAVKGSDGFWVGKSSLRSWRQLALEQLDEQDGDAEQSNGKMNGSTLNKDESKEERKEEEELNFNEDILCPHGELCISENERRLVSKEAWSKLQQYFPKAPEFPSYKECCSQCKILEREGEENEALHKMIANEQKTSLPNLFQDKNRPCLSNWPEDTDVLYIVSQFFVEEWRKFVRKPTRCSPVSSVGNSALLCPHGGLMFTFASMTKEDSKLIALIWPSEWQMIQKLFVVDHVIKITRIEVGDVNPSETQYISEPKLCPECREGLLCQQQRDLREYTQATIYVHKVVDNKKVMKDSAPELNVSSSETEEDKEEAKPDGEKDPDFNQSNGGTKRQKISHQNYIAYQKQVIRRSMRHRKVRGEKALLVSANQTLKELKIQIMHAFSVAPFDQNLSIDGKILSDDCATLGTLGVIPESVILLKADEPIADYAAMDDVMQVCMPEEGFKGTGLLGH
inactive: [1] -0.01 | [2] -0.001 | [3] -0.022 | [4] -0.006 | [5] -0.001 | [6] -0.044 | [7] 0.008 | [8] 0.024 | [9] -0.027 | [10] 0.034 | [11] 0.018 | [12] 0.008 | [13] 0.001 | [14] 0 | [15] 0.015 | [16] -0.04 | [17] -0.011 | [18] 0.008 | [19] -0.001 | [20] -0.024

WRB (UniProt O00258)
Sequence of UniProt O00258 (O00258 whole entry, looked up): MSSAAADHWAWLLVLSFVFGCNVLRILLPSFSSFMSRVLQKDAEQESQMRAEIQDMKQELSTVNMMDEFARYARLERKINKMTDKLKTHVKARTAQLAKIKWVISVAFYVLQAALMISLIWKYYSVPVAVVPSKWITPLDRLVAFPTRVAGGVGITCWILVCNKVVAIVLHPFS
inactive: [1] -0.067 | [2] -0.118 | [3] 0.034 | [4] -0.138 | [5] 0.006 | [7] -0.033 | [8] -0.074 | [9] -0.017 | [10] 0.339 | [11] 0.06 | [12] -0.017 | [13] -0.014 | [14] 0.183 | [15] 0.082 | [16] 0.015 | [17] -0.044 | [18] -0.005 | [19] 0.071 | [20] 0.024
active: [6] 0.348

WDR41 (UniProt Q9HAD4)
Sequence of UniProt Q9HAD4 (Q9HAD4 whole entry, looked up): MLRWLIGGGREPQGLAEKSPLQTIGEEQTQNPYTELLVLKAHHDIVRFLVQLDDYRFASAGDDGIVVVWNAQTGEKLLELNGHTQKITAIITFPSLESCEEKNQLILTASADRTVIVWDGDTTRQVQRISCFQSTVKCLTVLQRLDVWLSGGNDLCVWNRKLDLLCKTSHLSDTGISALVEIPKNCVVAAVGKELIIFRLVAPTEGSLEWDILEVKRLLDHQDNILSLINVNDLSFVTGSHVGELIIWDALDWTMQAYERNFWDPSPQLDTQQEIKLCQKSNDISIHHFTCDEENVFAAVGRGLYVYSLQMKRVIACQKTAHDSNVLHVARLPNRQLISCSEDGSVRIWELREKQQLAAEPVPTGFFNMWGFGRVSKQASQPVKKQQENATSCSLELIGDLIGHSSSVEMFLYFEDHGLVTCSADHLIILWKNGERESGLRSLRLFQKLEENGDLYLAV
active: [8] 0.241
inactive: [1] 0.013 | [2] 0.099 | [3] 0.022 | [4] -0.037 | [5] -0.026 | [6] 0.149 | [7] -0.069 | [9] -0.065 | [10] 0.126 | [11] -0.012 | [12] -0.023 | [13] 0.028 | [14] -0.011 | [15] 0.005 | [16] -0.036 | [17] -0.077 | [18] -0.009 | [19] -0.032 | [20] -0.017

WDR91 (UniProt A4D1P6)
Sequence of UniProt A4D1P6 (A4D1P6 whole entry, looked up): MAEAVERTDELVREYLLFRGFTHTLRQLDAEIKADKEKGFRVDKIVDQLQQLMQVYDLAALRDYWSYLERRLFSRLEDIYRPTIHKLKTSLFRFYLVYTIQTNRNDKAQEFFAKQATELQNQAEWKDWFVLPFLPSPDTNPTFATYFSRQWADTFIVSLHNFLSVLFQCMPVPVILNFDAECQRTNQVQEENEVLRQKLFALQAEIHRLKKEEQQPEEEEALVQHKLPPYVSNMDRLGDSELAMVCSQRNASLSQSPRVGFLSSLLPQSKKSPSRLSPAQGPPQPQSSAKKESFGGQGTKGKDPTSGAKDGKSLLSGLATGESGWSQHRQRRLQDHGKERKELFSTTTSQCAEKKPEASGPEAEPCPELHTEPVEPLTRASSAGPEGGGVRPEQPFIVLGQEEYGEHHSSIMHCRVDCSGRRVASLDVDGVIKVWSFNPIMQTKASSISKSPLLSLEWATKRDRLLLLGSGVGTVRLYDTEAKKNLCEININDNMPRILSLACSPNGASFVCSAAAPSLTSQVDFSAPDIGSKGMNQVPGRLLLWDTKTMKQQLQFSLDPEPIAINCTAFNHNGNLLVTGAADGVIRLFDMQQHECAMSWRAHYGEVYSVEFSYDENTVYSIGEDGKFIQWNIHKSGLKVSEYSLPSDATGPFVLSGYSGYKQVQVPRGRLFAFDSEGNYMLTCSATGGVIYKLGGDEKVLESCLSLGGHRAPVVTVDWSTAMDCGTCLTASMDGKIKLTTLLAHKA
inactive: [1] -0.003 | [2] -0.012 | [3] -0.009 | [4] -0.001 | [5] 0.002 | [6] 0.048 | [7] 0 | [8] 0.038 | [9] -0.05 | [10] 0.052 | [11] -0.051 | [12] -0.025 | [13] -0.039 | [14] -0.01 | [15] 0.056 | [16] 0.005 | [17] 0.014 | [18] -0.009 | [19] -0.004 | [20] 0.011

YWHAQ (UniProt P27348)
Sequence of UniProt P27348 (P27348 whole entry, looked up): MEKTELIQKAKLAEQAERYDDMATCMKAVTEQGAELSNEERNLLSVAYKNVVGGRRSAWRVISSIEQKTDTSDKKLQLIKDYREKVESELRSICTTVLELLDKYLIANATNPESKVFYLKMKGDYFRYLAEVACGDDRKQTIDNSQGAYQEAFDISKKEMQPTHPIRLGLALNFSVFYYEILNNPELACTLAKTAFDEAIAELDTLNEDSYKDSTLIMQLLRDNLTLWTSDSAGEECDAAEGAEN
active: [4] 0.466
inactive: [1] 0.001 | [2] 0.038 | [3] 0.07 | [5] -0.012 | [6] -0.089 | [7] -0.024 | [8] -0.043 | [9] -0.043 | [10] -0.095 | [11] -0.008 | [12] -0.005 | [13] 0.04 | [14] 0.037 | [15] 0.011 | [16] 0.095 | [17] 0.019 | [18] -0.023 | [19] -0.035 | [20] 0.014

Source: the supplement of paper PMC10849652
